Results filed as inconclusive are left out. A call without a number means that no potency is given here. The source made the active and inactive calls. Calls come from the whole dose curve; as a rule, active = well fitted inhibition curve with a large enough effect; inconclusive = small, poorly fitted or top-dose-only effect; inactive = no such curve, though single readings can be large or run the other way.

This assay has as its system Zika virus NS2B-NS3 protease (linked construct). Briefly: Primary screen NINDS Rhodamine qHTS for Zika virus inhibitors (AID 1347160). Note: nearly all actives have a fitted effect of over 55% in size. The settings on record: purified NS2B-NS3 protease, Rhodamine110 substrate fluorescence; series mostly up to 57.1 µM. A digest of the protocol:
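Percent inhibition, normalized to uninhibited and enzyme-free controls, is fitted to a 4-parameter Hill equation. Fluorescence change comes from a 15-min cleavage of 1.5 microM bis-peptide Rhodamine110 substrate by 25 nM linked NS2B-NS3 at room temperature.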
On the technique in general: In qHTS, concentration-response curves come from the screen itself.
With `CCC1C(=O)N(C)c2cnc(Nc3ccc(C(=O)NC4CCC(N5CCN(CC6CC6)CC5)CC4)cc3OC)nc2N1C(C)C` (stereo not given), the Potency entry was “inactive”.

For the compound `CC1(C)CCC2(C(=O)OC3OC(CO)C(O)C(O)C3O)CCC3(C)C(=CCC4C5(C)CCC(OC6OC(C(=O)O)C(OC7OC(CO)C(O)C(O)C7O)C(OC7OC(CO)C(O)C(O)C7O)C6O)C(C)(C)C5CCC43C)C2C1` (stereo not given), the Potency entry was “inactive”.

With `O=C1Nc2ccccc2C(O)(c2ccccc2)C1O` (stereo not given), the Potency entry is “inactive”.

In the case of `COc1c/c(=C2\C=c3ccccc3=N2)[nH]/c1=C\c1[nH]c(C)cc1C`, the Potency entry is “inactive”.

In the case of `Cc1ccc(S(=O)(=O)c2ccc([N+](=O)[O-])o2)cc1`, the Potency entry was “inactive”.

As to `Cc1ccccc1-n1c([C@H](C)Nc2nc(N)nc3nc[nH]c23)nc2cccc(C)c2c1=O`, the Potency result is “inactive”.

In the case of `COc1ccc(CCO[C@@H]2CCCC[C@H]2N2CC[C@@H](O)C2)cc1OC`, the Potency entry is “inactive”.

On to `C=C1C[C@]23C[C@H]1CC[C@H]2[C@@]12CC[C@H](O)[C@@](C)(C(=O)O1)[C@H]2[C@@H]3C(=O)O`, for which the Potency result was “inactive”.

For `CCN(CC)CCN(Cc1ccc(-c2ccc(C(F)(F)F)cc2)cc1)C(=O)Cn1c(SCc2ccc(F)cc2)nc(=O)c2c1CCC2`, the Potency entry was “inactive”.

With `CC1OC(OC2C(OC3C(O[C@H]4CC[C@@]5(C)C(CC[C@]6(C)C5C(=O)C=C5C7CC(C)(C)CC(O)[C@]7(C)CC[C@]56C)C4(C)C)OC(C(=O)O)C(O)C3O)OCC(O)C2O)C(O)C(O)C1O` (stereo not given in full), the Potency result is “inactive”.

Take `C/C=C/C=C/C(O)=C1\C(O)=C(C)C(=O)[C@@]2(C)OC(=O)[C@@](C)(NC(=O)/C=C/C(=O)O)[C@@H]12`: the Potency entry was “inactive”.

`C[C@@H]1C(=O)OC[C@H]2C(C(=O)O)=C[C@@H]3CC(C)(C)C[C@]312`: the Potency result is “inactive”.

Regarding `Cc1cc(O)c(-c2ccc([C@@H](C)CN(C)C)cc2)c2c1[nH]c(=O)c1sccc12`, the Potency result was “inactive”.

For `C=C1C[C@]23C[C@H]1CC[C@H]2C1=C[C@H]2OC(=O)[C@@](C)([C@H]1[C@@H]3C(=O)O)[C@H]2O`, the Potency result was “inactive”.

For `CC(=O)NC[C@H]1CN(c2ccc(N3CCN(C(=O)CO)CC3)c(F)c2)C(=O)O1`, the Potency entry is “inactive”.

(Values after PubChem BioAssay (NCATS).)
